Results: PubChem BioAssay (NCATS)

assay: qHTS profiling of the MIPE4 collection as inhibitors of Plasmodium falciparum (3D7) proliferation (AID 743344);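 also: scaled between DMSO vehicle wells and 0.29 µM artemisinin as full inhibition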; details: P. falciparum 3D7 in erythrocytes, SYBR Green DNA fluorescence, 72 h; at 28.5 µM unless noted
Description: Plasmodium falciparum is a virulent malarial parasite that kills 1-2 million people worldwide each year. Transmitted by mosquitoes, the sporozoite form of the parasite enters the blood stream to infect hepatocytes, where they become merozoites that infect red blood cells (erythrocytes). Within erythrocytes, merozoites begin a […] cycle of growth and division, after which the parasite is released to infect new red blood cells. Gametocytes, which form within erythrocytes as well, circulate in the bloodstream and are ingested by the mosquito, thereby completing the life cycle. To profile malarial isolates for differential chemical responses and to identify inhibitors of malarial growth, an assay that measures P. falciparum growth and replication within erythrocytes was employed. This assay uses a DNA binding fluorescent dye (SYBR Green) to detect parasite DNA following cell lysis. Because mature erythrocytes lack DNA, only Plasmodium-derived DNA is detected.
The SYBR Green viability assay was adapted from a method described previously (Plouffe et al., 2008). For screening 3 ul culture medium was dispensed into 1536 well black clear bottom plates (Aurora Biotechnologies) using a Multidrop Combi (Thermo Fisher Scientific Inc.), 23 nL compounds in DMSO were added by a pin tool (Kalypsys), and 5 ul of erythrocytes infected with P. falciparum (0.3% parasitemia, 2.5% hematocrit final concentration) were added. The plates were incubated at 37 C in a humidified incubator in 5% CO2 for 72 h, and 2 ul lysis buffer (20 mM Tris HCl, 10 mM EDTA, 0.16% saponin, 1.6% triton X, 10X SYBR Green I supplied as 10,000X […] by Invitrogen) was added to each well. The plates were mixed for 25 sec with gentle shaking and incubated overnight at room temperature in the dark. The following morning, fluorescence intensity at 485(14) nm excitation and 535(25) nm emission wavelengths was measured on an EnVision (Perkin Elmer) plate reader. Plate reads were normalized relative to the control inhibitor (0.29 uM artemisinin) and vehicle (DMSO) wells present on each plate and then corrected by an algorithm using vehicle-only control plates at the beginning and end of the compound plate stack.

For `Oc1ccc(C=Cc2cc(O)cc(O)c2)cc1`, which parasite growth, % of DMSO control is on record?
The parasite growth, % of DMSO control was 49.1%.

With `CC1=C(C(=O)Nc2cc3cn[nH]c3cc2F)C(c2ccc(C(F)(F)F)cc2)CC(=O)N1` (stereo not given) as the compound, how does the parasite growth, % of DMSO control read?
Its parasite growth, % of DMSO control is 5.13%.

Which parasite growth, % of DMSO control does the source give for `CCOC(=O)N1CCN([N+]([O-])=NOc2cc(ON=[N+]([O-])N3CCN(C(=O)OCC)CC3)c([N+](=O)[O-])cc2[N+](=O)[O-])CC1` here?
The parasite growth, % of DMSO control was 56.9%.

Which parasite growth, % of DMSO control does the source give for `COc1c(C)c2c(c(O)c1CC=C(C)CCC(=O)O)C(=O)OC2` here?
The parasite growth, % of DMSO control was 15.7%.

Which parasite growth, % of DMSO control does the source give for `CCN1CCN(c2ccc(Nc3cc(N(C)C(=O)Nc4c(Cl)c(OC)cc(OC)c4Cl)ncn3)cc2)CC1` here?
The parasite growth, % of DMSO control was 4.57%.

Which parasite growth, % of DMSO control does the source give for `COC(=O)Nc1ccc(-c2nc(N3CCOCC3)c3cnn(C4CCN(C(=O)OC)CC4)c3n2)cc1` here?
Its parasite growth, % of DMSO control is 11.1%.

With `NC1(C(=O)N[C@@H](CCO)c2ccc(Cl)cc2)CCN(c2ncnc3[nH]ccc23)CC1` as the compound, how does the parasite growth, % of DMSO control read?
The parasite growth, % of DMSO control was 32.2%.

Which parasite growth, % of DMSO control does the source give for `CN[C@@H]1[C@@H](O)[C@@H](O[C@@H]2[C@@H](O)[C@H](O[C@H]3O[C@H](CN)[C@@H](O)[C@H](O)[C@@H]3O)[C@@H](N)C[C@@H]2NC(=O)[C@@H](O)CN)OC[C@]1(C)O` here?
The parasite growth, % of DMSO control was 94%.

Which parasite growth, % of DMSO control does the source give for `NC(=O)c1ccc(N(C(N)=O)c2c(F)cccc2F)nc1-c1ccc(F)cc1F` here?
The parasite growth, % of DMSO control was 79.5%.

Which parasite growth, % of DMSO control does the source give for `CCC(=O)OCC(=O)[C@@]1(OC(=O)CC)[C@@H](C)C[C@@H]2[C@H]3CCC4=CC(=O)C=C[C@]4(C)[C@@]3(F)[C@@H](O)C[C@@]21C` here?
The parasite growth, % of DMSO control was 12%.

For `NCC1CCC(C(=O)O)CC1` (stereo not given), which parasite growth, % of DMSO control is on record?
Its parasite growth, % of DMSO control is 428%.

With `CC(O)=C(C#N)C(=O)Nc1ccc(C(F)(F)F)cc1` as the compound, how does the parasite growth, % of DMSO control read?
The parasite growth, % of DMSO control was 63.7%.

With `C[C@@H]1CC=CC=CC=CC=C[C@@H](O[C@@H]2O[C@H](C)[C@@H](O)[C@H](N)[C@H]2O)C[C@@H]2O[C@](O)(C[C@@H](O)C[C@@H]3O[C@@H]3C=CC(=O)O1)C[C@H](O)[C@@H]2C(=O)O` as the compound, how does the parasite growth, % of DMSO control read?
The parasite growth, % of DMSO control was 46.3%.

With `C[C@]12C=CC(=O)C=C1CC[C@@H]1[C@@H]2[C@@H](O)C[C@@]2(C)[C@@H]1CC[C@]2(O)C(=O)CO` as the compound, how does the parasite growth, % of DMSO control read?
Its parasite growth, % of DMSO control is 84.7%.

Which parasite growth, % of DMSO control does the source give for `O=S(=O)(NCCNCC=Cc1ccc(Br)cc1)c1cccc2cnccc12` here?
Its parasite growth, % of DMSO control is 35.6%.

With `CCNC(=O)CCCC=CC[C@@H]1[C@H](C=CC(O)CCc2ccccc2)[C@@H](O)C[C@@H]1O` (stereo not given in full) as the compound, how does the parasite growth, % of DMSO control read?
Its parasite growth, % of DMSO control is 63.1%.

For `CC1(C)CC(=O)c2c(C(F)(F)F)nn(-c3ccc(C(N)=O)c(NC4CCC(O)CC4)c3)c2C1` (stereo not given), which parasite growth, % of DMSO control is on record?
Its parasite growth, % of DMSO control is 5.39%.

With `CC(C)c1c(C(=O)Nc2ccccc2)c(-c2ccccc2)c(-c2ccc(F)cc2)n1CC[C@H](O)C[C@@H](O)CC(=O)O` as the compound, how does the parasite growth, % of DMSO control read?
The parasite growth, % of DMSO control was 7.03%.

Which parasite growth, % of DMSO control does the source give for `COc1cc2c(cc1OC)CC(=O)N(CCCN(C)C[C@H]1Cc3cc(OC)c(OC)cc31)CC2` here?
Its parasite growth, % of DMSO control is 92%.

Which parasite growth, % of DMSO control does the source give for `Cn1cnc(-c2cc3nccc(Oc4ccc(NC(=S)NC(=O)Cc5ccccc5)cc4F)c3s2)c1` here?
Its parasite growth, % of DMSO control is 8.29%.

Which parasite growth, % of DMSO control does the source give for `CCCCC(C)(C)[C@H](O)C=C[C@H]1[C@H](O)CC(=O)[C@H]1CC=CCCCC(=O)O` here?
Its parasite growth, % of DMSO control is 76.7%.

For `CC(C)(CO)[C@@H](O)C(=O)NCCC(=O)O`, which parasite growth, % of DMSO control is on record?
Its parasite growth, % of DMSO control is 92.1%.

For `C=CC(=O)Nc1cccc(Sc2nc(Nc3ccc(N4CCN(C)CC4)cc3)ncc2Cl)c1`, which parasite growth, % of DMSO control is on record?
Its parasite growth, % of DMSO control is 4.12%.

With `Cc1csc(-c2nnc(Nc3ccc(Oc4ncccc4-c4ccnc(N)n4)cc3)c3ccccc23)c1` as the compound, how does the parasite growth, % of DMSO control read?
Its parasite growth, % of DMSO control is 38.3%.

Which parasite growth, % of DMSO control does the source give for `C[C@H]1O[C@@H](n2cc(F)c(=O)[nH]c2=O)[C@H](O)[C@H]1O` here?
The parasite growth, % of DMSO control was 22.6%.

Which parasite growth, % of DMSO control does the source give for `CN(C)S(=O)(=O)c1ccc2c(c1)C(=Cc1cc3c([nH]1)CCCC3)C(=O)N2` here?
Its parasite growth, % of DMSO control is 22.9%.

For `CC(C)[C@H](O)C(=O)N[C@@H](C)C(=O)N[C@@H]1C(=O)N(C)CCc2ccccc21`, which parasite growth, % of DMSO control is on record?
The parasite growth, % of DMSO control was 13.3%.

With `O=C(O)CCNc1cc(N2CCc3ccccc3CC2)nc(-c2ccccn2)n1` as the compound, how does the parasite growth, % of DMSO control read?
Its parasite growth, % of DMSO control is 19.7%.

For `CN1[C@H]2CC[C@H]1CC(OC(=O)c1c[nH]c3ccccc13)C2` (stereo not given in full), which parasite growth, % of DMSO control is on record?
Its parasite growth, % of DMSO control is 53%.

Which parasite growth, % of DMSO control does the source give for `c1ccc(CNc2nc(N3CCOc4ccccc43)nc3c2CCCC3)cc1` here?
The parasite growth, % of DMSO control was 10.7%.

For `O=C(Nc1cccc2c(=O)cc(-c3nn[nH]n3)oc12)c1ccc(OCCCCc2ccccc2)cc1`, which parasite growth, % of DMSO control is on record?
Its parasite growth, % of DMSO control is 8.12%.

Which parasite growth, % of DMSO control does the source give for `C[C@@]1(c2cc(-c3cncnc3)c(F)cc2F)CCSC(N)=N1` here?
The parasite growth, % of DMSO control was 28.5%.

Which parasite growth, % of DMSO control does the source give for `COc1nccc(-c2c(-c3ccc(F)cc3)ncn2C2CCNCC2)n1` here?
Its parasite growth, % of DMSO control is 36.4%.

With `CCN1CCC(n2cc(CNc3cc(Cl)c4ncc(C#N)c(Nc5ccc(F)c(Cl)c5)c4c3)nn2)CC1` as the compound, how does the parasite growth, % of DMSO control read?
Its parasite growth, % of DMSO control is 12.9%.

For `O=C(Nc1ccccc1)Nc1ccc(-c2ccc(C(=O)[C@H]3CCC[C@H]3C(=O)O)cc2)cc1`, which parasite growth, % of DMSO control is on record?
The parasite growth, % of DMSO control was 29%.

Which parasite growth, % of DMSO control does the source give for `CCn1c(-c2nonc2N)nc2cncc(CNC3CCNCC3)c21` here?
The parasite growth, % of DMSO control was 45.1%.

Which parasite growth, % of DMSO control does the source give for `Cn1c(=O)c(-c2c(Cl)cccc2Cl)cc2cnc(Nc3cccc(C(=O)O)c3)nc21` here?
Its parasite growth, % of DMSO control is 12.8%.

Which parasite growth, % of DMSO control does the source give for `COc1nc(C)cnc1NS(=O)(=O)c1cccnc1-c1ccc(-c2nnco2)cc1` here?
Its parasite growth, % of DMSO control is 100%.

With `COc1ccc(Cn2ccc3ccc(C(=O)NO)cc32)cc1` as the compound, how does the parasite growth, % of DMSO control read?
The parasite growth, % of DMSO control was 4.8%.

With `C=C[C@@H]1CN2CCC1C[C@@H]2C(O)c1ccnc2ccc(OC)cc12` (stereo not given in full) as the compound, how does the parasite growth, % of DMSO control read?
Its parasite growth, % of DMSO control is 8.37%.
